The nature of experiment [1]: inhibitors of TNFa-induced NFkB p65 translocation, primary screen, imaging, HUVEC, MLSMR starter and 10KST1 sets (AID 438;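 active = inhibition above 20% together with a positive visual image hit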;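 also: compound added about 3h40 before a 20 min TNFalpha stimulation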;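 as to inhibition: signal is the nuclear over cytoplasmic p65 intensity ratio per well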). Particulars: HUVEC TNFa-induced p65 nuclear translocation; cell count: measured here: nuclei count (cytotoxicity indicator), at 2.08 µM; inhibition: at 2 µM, stronger effect = higher value, 0% TNFa-plus-vehicle, 100% no-TNFa wells.
Experiment [2] is described as follows: inhibitors of mutant huntingtin aggregation, primary screen, imaging, exon1htt(103Q)mCFP cells, high-content imaging (AID 483;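 active = visual image review flags a hit and inhibition of aggregation exceeds 20%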;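 also: compound exposure lasted 3 days before fixation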;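 as to nuclei count: percent of the per-plate median nuclei count of sample wells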). Particulars: exon1htt(103Q)mCFP cell line, aggregate imaging, at 2 µM; inhibition of aggregation: stronger effect = higher value; nuclei count: measured here: cell count, toxicity.
Experiment [3] in a line: inhibitors of E-selectin induction by TNFa, primary screen, imaging, HUVEC, immunofluorescence, MLSMR starter and 10KST1 sets (AID 487;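 active = visually confirmed hit in the image check and inhibition above 20%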;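 as to inhibition: signal is fraction of cell area covered by stained E-selectin grains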;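 as to nuclei count: 100% = median nuclei count of all wells on the same plate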). Conditions: HUVEC TNFalpha-induced E-selectin immunofluorescence imaging, at 2 µM; inhibition: stronger effect = higher value; nuclei count: measured here: cell number, toxicity.
The nature of experiment [4]: DUSP6 inhibitors restoring Erk phosphorylation by chemical complementation, primary imaging in DUSP6-transfected HeLa (AID 609;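 active = compounds giving at least 50% inhibition in the cell-based MKP-3 phosphatase rescue imaging test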;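 as to inhibition: phospho-Erk level distribution per well compared with pooled transfected vehicle control wells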). Conditions: HeLa MKP-3 transfected, phospho-Erk imaging KS statistic, at 10 µM, cells stimulated with TPA for 15 min.
In experiment [5] the target is Dual specificity protein phosphatase 6 (Homo sapiens) (UniProt Q16828). Described as above. Conditions: HeLa MKP-3 transfected, phospho-Erk imaging KS statistic; at 10 µM; stronger effect = higher value; cells stimulated with TPA for 15 min.
Experiment [6] has as its target Voltage-gated potassium channel subunit beta-2 (Rattus norvegicus) (UniProt P62483). In words: KvBeta enzyme negative modulators, primary screen, biochemical, NADPH fluorescence (AID 622;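 active = fluorescence slope higher than the sample average by over 3 SD, cut at about -0.22 in these data, passing the limit was not always enough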;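 also: slope of raw intensity against log time taken from 70 to 1610 s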). Conditions: recombinant KvBeta, 4-cyanobenzaldehyde reduction, at 10 µM, stronger effect = higher value.
For experiment [7] the target is unchanged. The experiment is described as follows: KvBeta positive modulators, primary screen, biochemical, NADPH fluorescence (AID 623;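 active = NADPH fluorescence slope more negative than the mean of all samples by about 3 SD, 99.7% confidence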;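 also: fluorescence intensity change per second fitted from 20 to 320 s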). Particulars: Recombinant KvBeta, NADPH fluorescence decrease slope, 10 min; at 10 µM; stronger effect = lower value.
Experiment [8] concerns the target Alpha-2C adrenergic receptor (Homo sapiens) (UniProt P18825). In words: modulators of alpha2C/GIRK thallium flux, primary screen, cell-based, HEK293 alpha2C/GIRK1/2 (AID 624;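 active = fluorescence slope after compound addition differing from the mean of all screened samples at 99.7% confidence, in either direction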;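 also: slope of fluorescence ratio to pre-addition baseline per second over 15 to 24 s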). Conditions: thallium flux BTC fluorescence, at 10 µM, actives lie on both sides.
Experiment [9] in a line: inhibitors of larval lipid processing in zebrafish, primary screen, whole organism, PED6 fluorescence, gall bladder and intestine (AID 686;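 active = a full or partial loss of lipid-probe fluorescence in the fish gall bladder, intestine or both, judged by eye; inactive = no fluorescence loss, or compound toxic to the fish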;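 also: larvae 5 to 7 days old with five fish per well; signal comes from phospholipase A2 cleavage of quenched PED6 carried via bile; overnight exposure to compound and PED6 before scoring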). Particulars: Zebrafish larvae PED6 lipid processing, fluorescence scoring; screened at 20 µM (by protocol).
A short description of experiment [10]: inhibitors of Chlamydomonas gravitaxis, primary screen, whole organism, Chlamydomonas reinhardtii, WT vs cilia-less mutant, absorbance, 96-well (AID 463189).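 Also: 0% = wild type cc124 cells in DMSO and 100% = ciliumless bld1 mutant cells.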 Particulars: OD600 absorbance, 2 days, at 10 µM, stronger effect = higher value.
Experiment [11] can be described thus: inhibitors of Sendai virus-induced IRF3 signaling, primary screen, TLR/RLR signaling modifier project, cell-based, Sendai virus stimulus, luciferase, 10K MLSCN set (AID 602276;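 active = inhibition at or above 50% at 10 µM; inactive = inhibition below 50%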;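 also: firefly luciferase from ISG56 promoter only with Renilla not read in this screen; 0% = Sendai virus plus DMSO and 100% = medium plus DMSO without virus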). Conditions: HEK293 RL24 IRF3 luciferase reporter, at 10 µM, stronger effect = higher value. For orientation: A reporter such as luciferase makes a cellular process visible.
Experiment [12] is described as follows: inhibitors of poly I:C-induced TLR3 signaling, primary screen, cell-based, poly I:C stimulus, luciferase, 10K MLSCN set (AID 602277;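 active = inhibition of the reporter signal at or above 50%; inactive = inhibition below 50%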). Particulars: HEK293-TLR3 RL24 IRF3 luciferase reporter, at 10 µM, stronger effect = higher value.
Setting [13] is: measured here: cell density z-score.
Setting [14] is: measured here: nuclear c-Myc green intensity z-score.
Where [15] appears, read: measured here: nuclear pErk red intensity z-score, stronger effect = higher value.

Values joined by “and” are separate entries in the source; they are usually repeats but may differ in a detail not shown here. Equal values may be shown once. Active and inactive are the calls of the source.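 The calls were made as follows, unless noted: active = inhibition at or above 50% relative to wild type and mutant plate controls; inactive = inhibition below 50%.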

Sequence of Alpha-2C adrenergic receptor (Homo sapiens) (P18825 whole entry, looked up): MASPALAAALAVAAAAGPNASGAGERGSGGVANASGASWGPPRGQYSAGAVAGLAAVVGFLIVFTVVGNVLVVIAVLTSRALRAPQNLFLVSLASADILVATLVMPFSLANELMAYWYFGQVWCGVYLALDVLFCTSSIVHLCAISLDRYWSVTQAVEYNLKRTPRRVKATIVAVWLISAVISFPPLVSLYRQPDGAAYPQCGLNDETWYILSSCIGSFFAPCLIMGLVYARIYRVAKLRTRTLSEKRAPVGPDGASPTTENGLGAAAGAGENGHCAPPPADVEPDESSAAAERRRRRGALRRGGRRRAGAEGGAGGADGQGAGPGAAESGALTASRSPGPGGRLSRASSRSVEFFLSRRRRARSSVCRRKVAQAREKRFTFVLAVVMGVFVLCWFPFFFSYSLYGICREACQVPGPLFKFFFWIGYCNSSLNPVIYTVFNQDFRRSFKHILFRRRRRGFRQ
Sequence of Dual specificity protein phosphatase 6 (Homo sapiens) (Q16828 whole entry, looked up): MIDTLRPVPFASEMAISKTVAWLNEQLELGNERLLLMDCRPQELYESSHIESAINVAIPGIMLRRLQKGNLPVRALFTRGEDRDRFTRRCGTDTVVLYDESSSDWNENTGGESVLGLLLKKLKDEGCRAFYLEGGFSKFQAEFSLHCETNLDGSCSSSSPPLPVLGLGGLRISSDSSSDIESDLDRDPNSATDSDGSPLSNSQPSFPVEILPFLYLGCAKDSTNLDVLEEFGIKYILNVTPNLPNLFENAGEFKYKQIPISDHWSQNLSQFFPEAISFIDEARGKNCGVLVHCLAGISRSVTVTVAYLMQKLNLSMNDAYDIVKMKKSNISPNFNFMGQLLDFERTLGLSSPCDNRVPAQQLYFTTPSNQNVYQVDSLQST
Sequence of Voltage-gated potassium channel subunit beta-2 (Rattus norvegicus) (P62483 whole entry, looked up): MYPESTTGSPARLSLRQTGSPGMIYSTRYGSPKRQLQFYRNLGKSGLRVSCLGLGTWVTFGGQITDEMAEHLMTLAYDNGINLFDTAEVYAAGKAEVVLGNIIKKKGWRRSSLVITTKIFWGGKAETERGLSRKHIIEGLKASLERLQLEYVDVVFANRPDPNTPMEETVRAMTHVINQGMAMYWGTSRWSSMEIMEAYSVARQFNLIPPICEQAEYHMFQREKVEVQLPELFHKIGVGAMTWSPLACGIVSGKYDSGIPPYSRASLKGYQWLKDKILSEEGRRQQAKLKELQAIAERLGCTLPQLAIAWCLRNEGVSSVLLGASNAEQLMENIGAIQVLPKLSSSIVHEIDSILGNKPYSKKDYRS

`NC(=O)OCC(COC(N)=O)c1ccccc1`: the cell count in experiment [1] came to 615. The inhibition (in general, the change of the read-out against control, counted positive when it falls) in experiment [1] was -7.6% (inactive); in experiment [3] it was -22.5% (inactive); in experiment [5], 3.45% (inactive); in [10], -4.89% (inactive) and -8.93% (inactive); in experiment [11] it was 17.5% (inactive); in [12], 34.3% (inactive). Also, the inhibition of aggregation in [2] is -2.4% (inactive). For the same compound, the nuclei count amounted to 114% in experiment [2] and 108% in [3]. Also, the z-score in experiment [4] (setting [13]) was 1.02; in [4] (setting [14]), -0.593; in [4] (setting [15]) it was -0.701. In addition, the fluorescence slope in experiment [6] was -0.44 (inactive). Besides, the NADPH fluorescence slope in experiment [7] was -3.1e-05 (inactive). Besides, the slope in experiment [8] was 0.00508 (inactive). In addition, the result in experiment [9] was inactive.

Consider `Cc1ccc2nc(C(F)(F)F)c(C#N)c(N)c2c1`, for which, in experiment [1], the cell count worked out at 451. Also, the inhibition in experiment [1] is -9.7% (inactive); in [3], -14.1% (inactive); in experiment [5], 1.75% (inactive); in experiment [10], -8.78% (inactive); in experiment [11] it was 20% (inactive); in experiment [12], -10.8% (inactive). Also, the inhibition of aggregation in experiment [2] is 11% (inactive). For the same compound, the nuclei count in [2] is 77.3%; in experiment [3] it was 90.7%. Also, the results for the z-score in experiment [4] (setting [13]), in experiment [4] (setting [14]) and in [4] (setting [15]) were -0.557, -0.479 and -0.0348, respectively. The fluorescence slope in [6] was -0.49 (inactive). Moreover, in experiment [7], the NADPH fluorescence slope was -2e-05 (inactive). Also, the slope in experiment [8] is 0.00524 (inactive). Further, the call in experiment [9] was inactive.

In the case of `CCC(CC)C1C(C#N)=C(N)Oc2n[nH]c(C)c21` (stereo not given), the cell count in experiment [1] came to 565. Also, the inhibition in [1] was -2.9% (inactive); in experiment [3] it was -21.1% (inactive); in [5], 5.57% (inactive); in experiment [10] it was -5.48% (inactive); in experiment [11], 41.8% (inactive); in experiment [12], 50% (inactive). For the same compound, the inhibition of aggregation in experiment [2] is -28.3% (inactive). Moreover, the nuclei count in experiment [2] came out at 102%; in experiment [3], 112%. The z-score is -1.42 in experiment [4] (setting [13]), -0.486 in experiment [4] (setting [14]) and 0.51 in [4] (setting [15]). In addition, the fluorescence slope in [6] is -0.492 (inactive). Besides, the NADPH fluorescence slope in experiment [7] was -0.000106 (inactive). The slope in experiment [8] was 0.00492 (inactive). In experiment [9], the result was inactive.

Turning to `CCC(=O)Oc1ccc(C(CC)C(CC)c2ccc(OC(=O)CC)cc2)cc1` (stereo not given), the cell count in experiment [1] amounted to 548. The inhibition in [1] is -8% (inactive); in experiment [3] it was -70.7% (inactive); in experiment [5], -4.44% (inactive); in experiment [10], 0.847% (inactive); in [11], 12.9% (inactive); in experiment [12], 33.2% (inactive). Moreover, in experiment [2], the inhibition of aggregation is -5.4% (inactive). Also, the nuclei count in experiment [2] is 107%; in [3] it was 132%. Further, the z-score in experiment [4] (setting [13]) was -1.07; in experiment [4] (setting [14]), 0.0699; in experiment [4] (setting [15]), 1.82. Moreover, the fluorescence slope in experiment [6] was -0.48 (inactive). Besides, in [7], the NADPH fluorescence slope was 1.7e-05 (inactive). Further, the slope in [8] is 0.0054 (inactive). Moreover, in experiment [9], the result was inactive.

As for `Nc1ncnc2c1ncn2[C@@H]1O[C@H](CO)[C@@H](O)[C@H]1O`, the cell count in [1] came out at 562. Also, the inhibition in experiment [1] is -1.7% (inactive); in [3], -40.5% (inactive); in experiment [5], -12.3% (inactive); in experiment [10], -7.15% (inactive); in [11], 11.2% (inactive); in experiment [12], 25.6% (inactive). Further, the inhibition of aggregation in [2] was -15.3% (inactive). For the same compound, the nuclei count turned out to be 101% in [2] and 128% in [3]. In addition, the z-score is 0.315 in experiment [4] (setting [13]), -0.14 in experiment [4] (setting [14]) and 0.779 in experiment [4] (setting [15]). Further, the fluorescence slope in [6] is -0.453 (inactive). For the same compound, the NADPH fluorescence slope in experiment [7] is -3.6e-05 (inactive). For the same compound, in experiment [8], the slope was 0.00542 (inactive). In addition, the outcome in [9] was inactive.

Consider `CCNC(=O)N(C(=O)NCC)n1c(C)nnc1C`, for which the cell count in experiment [1] was 615. For the same compound, the inhibition in [1] was -11.1% (inactive); in experiment [3], 28.7% (inactive); in experiment [5], 1.12% (inactive); in [10], 11% (inactive); in experiment [11], 9.47% (inactive); in experiment [12], 14% (inactive). Further, in experiment [2], the inhibition of aggregation was 16.9% (inactive). Further, the nuclei count in experiment [2] turned out to be 96.4%; in [3], 130%. Further, the z-score in experiment [4] (setting [13]) is -1.98; in experiment [4] (setting [14]) it was 1.53; in experiment [4] (setting [15]), -0.158. Further, the fluorescence slope in [6] is -0.413 (inactive). In addition, the NADPH fluorescence slope in experiment [7] is -6e-05 (inactive). The slope in experiment [8] was 0.00476 (inactive). The compound was called inactive in [9].

Consider `CCOC(=O)c1[nH]c2ccccc2c1NC(=O)CCN1CCN(C(=O)OCC)CC1`, for which the cell count in [1] was found to be 626. The inhibition is -1.9% (inactive) in experiment [1]; 1% (inactive) in experiment [3]; -5.26% (inactive) in experiment [5]; -5.66% (inactive) in experiment [10]; 14.7% (inactive) in experiment [11]; 19.4% (inactive) in experiment [12]. Moreover, in experiment [2], the inhibition of aggregation is -2.8% (inactive). Also, the nuclei count in [2] was found to be 104%; in experiment [3], 144%. The z-score in [4] (setting [13]) is -1.64; in experiment [4] (setting [14]), 0.13; in experiment [4] (setting [15]) it was 1.55. The fluorescence slope in experiment [6] was -0.344 (inactive). Besides, the NADPH fluorescence slope in [7] was -4.4e-05 (inactive). Further, the slope in experiment [8] is 0.00527 (inactive). In addition, in [9], the result was inactive.

Consider `NC(N)=NC(N)=NCCc1ccccc1`, for which the cell count in [1] was 589. The inhibition in experiment [1] is -4.3% (inactive); in [3], -58.8% (inactive); in experiment [5] it was -2.46% (inactive); in [10], -5.62% (inactive); in experiment [11], 10.9% (inactive); in [12] it was 30.4% (inactive). Moreover, the inhibition of aggregation in [2] was -8.6% (inactive). Besides, the nuclei count in experiment [2] came out at 93.2%; in experiment [3], 108%. Besides, the results for the z-score in experiment [4] (setting [13]), in [4] (setting [14]) and in [4] (setting [15]) were -1, -0.445 and -0.339, respectively. The fluorescence slope in experiment [6] is -0.439 (inactive). Further, the NADPH fluorescence slope in experiment [7] is -1.7e-05 (inactive). Also, the slope in experiment [8] is 0.004 (inactive). Further, the compound was called inactive in experiment [9].

With `CN(C)CCN(Cc1ccccc1)c1ccccn1`, in [1], the cell count is 526. The inhibition in experiment [1] is -10.5% (inactive); in [3] it was -31.1% (inactive); in [5], 9.37% (inactive); in [10] it was 49.5% (inactive); in [11] it was 11.1% (inactive); in experiment [12] it was 33.9% (inactive). For the same compound, the inhibition of aggregation in experiment [2] was 18.7% (inactive). For the same compound, the nuclei count in [2] turned out to be 98.3%; in experiment [3], 109%. Also, the z-score was -0.393 in experiment [4] (setting [13]), 0.385 in experiment [4] (setting [14]) and -0.67 in experiment [4] (setting [15]). In addition, in [6], the fluorescence slope was -0.432 (inactive). In addition, the NADPH fluorescence slope in experiment [7] is -8.6e-05 (inactive). Besides, the slope in [8] is 0.00588 (inactive). The call in experiment [9] was inactive.

For `CCCCCC(=O)N1CC2(CC)CN(C(=O)CCCCC)CC(CC)(C1)C2=O`, the cell count in experiment [1] is 548. Moreover, the inhibition is 4.4% (inactive) in experiment [1]; -77.8% (inactive) in experiment [3]; 7.42% (inactive) in experiment [5]; 22.6% (inactive) in [10]; 3.77% (inactive) in experiment [11]; 34.5% (inactive) in [12]. For the same compound, the inhibition of aggregation in experiment [2] is 26.5% (inactive). Besides, the nuclei count in [2] amounted to 90%; in [3], 117%. The z-score in [4] (setting [13]) was 0.465; in experiment [4] (setting [14]), -0.132; in [4] (setting [15]) it was -0.254. For the same compound, the fluorescence slope in experiment [6] was -0.308 (inactive). In addition, the NADPH fluorescence slope in [7] is -9.9e-07 (inactive). For the same compound, the slope in experiment [8] was 0.00431 (inactive). Besides, the call in experiment [9] was inactive.

Source of the values: PubChem BioAssay.
